Columns and labels:
Type in all cases: functional
[1] = system: Plasmodium falciparum; assay: GSK_TCMDC: Inhibition of Plasmodium falciparum 3D7 in whole red blood cells, using parasite LDH activity as an index of growth. Test compounds present at 2uM
[2] = system: Plasmodium falciparum; assay: GSK_TCMDC: Inhibition of Plasmodium falciparum Dd2 in whole red blood cells, using parasite LDH activity as an index of growth. Test compounds present at 2uM
[3] = system: HepG2; assay: GSK_TCMDC: Percent inhibition of human HepG2 cell line. Test compounds present at 10uM.

CC(C)C1C(O)=C(c2ccc3ccccc3c2)C(=O)N1Cc1cccc(F)c1 (configuration not stated)
Inhibition [1]: 97%
Inhibition [2]: 82%
Inhibition [3]: 3%

CS(=O)(=O)N1CC2(CCN(CCC(NC(=S)Nc3ccccc3)c3ccc(Cl)c(Cl)c3)CC2)c2ccccc21 (configuration not stated)
Inhibition [1]: 98%
Inhibition [2]: 80%
Inhibition [3]: 24%

Cl.Nc1nc(N)c2c(ccc3nn(S(=O)(=O)N4CCCC4)cc32)n1
Inhibition [1]: 95%
Inhibition [2]: 0%
Inhibition [3]: 69%

Cn1cnc(CCNC(=O)c2ccc(-c3cccc(-c4nc5cc(C(F)(F)F)ccc5[nH]4)c3)cc2)c1
Inhibition [1]: 100%
Inhibition [2]: 93%
Inhibition [3]: 25%

COc1cc(OC)c2c(C)cc(NCCCn3ccnc3)nc2c1
Inhibition [1]: 100%
Inhibition [2]: 22%
Inhibition [3]: 6%

CN1c2ccccc2Sc2cc(CNCCSCCNCc3ccc4c(c3)Sc3ccccc3N4C)ccc21.Cl
Inhibition [1]: 84%
Inhibition [2]: 44%
Inhibition [3]: 58%

COc1cccc(CN2CCN(C(c3ccccc3)c3ccccc3)CC2)c1O.O=C(O)C(=O)O
Inhibition [1]: 99%
Inhibition [2]: 98%
Inhibition [3]: 6%

Cc1cc(NC(=O)c2cccs2)ccc1OC1CCN(Cc2ccc(F)cc2)CC1.O=C(O)C(F)(F)F
Inhibition [1]: 94%
Inhibition [2]: 92%
Inhibition [3]: 7%

Clc1ccccc1CCNCC1CCN(CC2CCCCC2)CC1.O=C(O)C(F)(F)F
Inhibition [1]: 97%
Inhibition [2]: 38%
Inhibition [3]: 45%

Cl.NC1=NC(Cc2ccccc2)N(c2ccc(Cl)cc2)C(N)=N1 (configuration not stated)
Inhibition [1]: 93%
Inhibition [2]: 4%
Inhibition [3]: 21%

COC(=O)c1ccc2nc(-c3ccc(/C=C/C(=O)NC4CCN(Cc5ccccc5)CC4)cc3)[nH]c2c1
Inhibition [1]: 100%
Inhibition [2]: 88%
Inhibition [3]: 12%

O=c1[nH]nc(-c2ccc(N3CCCC3)c([N+](=O)[O-])c2)c2ccccc12
Inhibition [1]: 100%
Inhibition [2]: 39%
Inhibition [3]: 2%

COc1cc(Cc2cnc(N)nc2N)cc(OCCCN2C(=O)c3ccccc3C2=O)c1OC
Inhibition [1]: 96%
Inhibition [2]: 0%
Inhibition [3]: 0%

COc1ccccc1-n1ccnc1SCC(=O)Nc1cc(C(F)(F)F)ccc1Cl
Inhibition [1]: 97%
Inhibition [2]: 97%
Inhibition [3]: 0%

Cc1ccc2c(c1)NCC21CCN(C[C@@H](O)C2CCN(c3cc(C#N)ccn3)CC2)CC1C (some centres not stated)
Inhibition [1]: 90%
Inhibition [2]: 79%
Inhibition [3]: 28%

CN(C)c1ccc(CN2CCC(CNC(=O)c3cc(-c4cccc(C(F)(F)F)c4)cs3)C2)cc1.O=C(O)C(F)(F)F (configuration not stated)
Inhibition [1]: 96%
Inhibition [2]: 34%
Inhibition [3]: 39%

O=C(O)C(F)(F)F.OC1CCCN(Cc2cccc(-c3ccc(-c4nc5cc(C(F)(F)F)ccc5[nH]4)cc3)c2)C1 (configuration not stated)
Inhibition [1]: 100%
Inhibition [2]: 91%
Inhibition [3]: 27%

Cl.c1ccc(Oc2ccc(Nc3ccnc(Nc4ccc(OCCN5CCCCC5)cc4)n3)cc2)cc1
Inhibition [1]: 97%
Inhibition [2]: 66%
Inhibition [3]: 23%

Cc1ccc(-c2noc(COc3ccccc3C(=O)NC3CCCC3)n2)cc1
Inhibition [1]: 89%
Inhibition [2]: 92%
Inhibition [3]: 9%

CN1CCC(NCc2ccc(-c3ccc(Cl)cc3)cc2)CC1
Inhibition [1]: 99%
Inhibition [2]: 43%
Inhibition [3]: 50%

CC1(C)N=C(N)N=C(Nc2ccc(F)c(F)c2)N1.Cl
Inhibition [1]: 91%
Inhibition [2]: 1%
Inhibition [3]: 59%

CC(C)(CNCc1ccc(F)c(F)c1)c1nc(-c2ccc(Cl)c(O)c2)c(-c2ccncc2)[nH]1.Cl
Inhibition [1]: 100%
Inhibition [2]: 89%
Inhibition [3]: 74%

CC(C)(C)c1cc(C(=O)N2CCN(c3ccc(C(F)(F)F)cn3)CC2)n(Cc2ccc(F)cc2)n1
Inhibition [1]: 88%
Inhibition [2]: 26%
Inhibition [3]: 4%

COc1cc(F)c2ncc(F)c(CCN3C[C@H](CNCc4ccc5c(n4)NC(=O)CS5)[C@H](O)C3)c2c1.Cl
Inhibition [1]: 91%
Inhibition [2]: 47%
Inhibition [3]: 10%

O=C(Oc1ccc(Cl)cc1C(=O)Nc1ccc([N+](=O)[O-])cc1Cl)c1ccccc1
Inhibition [1]: 97%
Inhibition [2]: 19%
Inhibition [3]: 88%

CS(=O)(=O)N1CC2(CCN(CCC(NC(=O)NCc3ccccc3Cl)c3ccc(Cl)c(Cl)c3)CC2)c2ccccc21 (configuration not stated)
Inhibition [1]: 85%
Inhibition [2]: 98%
Inhibition [3]: 12%

Cc1ccc2c(N/N=C/c3ccccc3[N+](=O)[O-])cc(C)nc2c1
Inhibition [1]: 100%
Inhibition [2]: 100%
Inhibition [3]: 13%

Nc1nc(N)c2c(ccc3c2ccn3Cc2ccc(OCc3ccccc3)cc2)n1
Inhibition [1]: 98%
Inhibition [2]: 1%
Inhibition [3]: 5%

O=c1ccc(CNc2nc(NCCc3ccccc3)nc3ccc(Cl)cc23)c[nH]1
Inhibition [1]: 99%
Inhibition [2]: 16%
Inhibition [3]: 9%
